About 8,800 targets were measured; listed, in parts, are those with a hit and a random draw of the rest. About 0.5% of all pairs of compound and target were hits.
Columns and labels:
Assay in all cases: log2 fold change, soluble protein after heating vs DMSO (PISA); higher = thermal stabilisation; K562 lysate, 10 uM; active = over 0.2 and 3.5 SD of the protein, either way, in both replicates (recomputed)
alvocidib = compound: CN1CC[C@H](c2c(O)cc(O)c3c(=O)cc(-c4ccccc4Cl)oc23)[C@H](O)C1 [alvocidib]
Method in brief: (§1)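 Dounce homogenisation of K562 pellets in PBS pH 7.4 with 1 mM MgCl2 produced a crude extract, used at 1 mg/mL protein. Exposure to 10 μM compound lasted 30 min, and aliquots were then heated for 3 min across 48°C-58°C, pooled and brought to 0.5% NP-40 at 4°C. The supernatant after 21,000xg for 90 min was quantified by TMTpro 16plex LC-MS/MS with channel sums equalised. Duplicate values are given as log-two fold change in thermal stability relative to solvent controls.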

Tubastatin A = compound: CN1CCc2c(c3ccccc3n2Cc2ccc(C(=O)NO)cc2)C1 [Tubastatin A]
Method in brief: as §1

[1] = compound: CNC(=O)C1=CC=CC=C1NC2=NC(=NC=C2Cl)NC3=C(C=C(C=C3)N4CCOCC4)OC
Method in brief: as §1

defactinib = compound: CNC(=O)c1ccc(Nc2ncc(C(F)(F)F)c(NCc3nccnc3N(C)S(C)(=O)=O)n2)cc1 [defactinib]
Method in brief: as §1

[2] = compound: CNc1nc(-c2ccc3c(N)n[nH]c3c2)cc(N2C[C@@H](C(=O)NC3CCCCC3)CC[C@H]2C)n1
Method in brief: as §1

encorafenib = compound: COC(=O)N[C@@H](C)CNc1nccc(-c2cn(C(C)C)nc2-c2cc(Cl)cc(NS(C)(=O)=O)c2F)n1 [encorafenib]
Method in brief: as §1

[3] = compound: COC(=O)[C@H](CCSC)NC(=O)C1=C(C=C(C=C1)NC[C@H](CS)N)C2=CC=CC=C2
Method in brief: as §1

alisertib = compound: COc1cc(Nc2ncc3c(n2)-c2ccc(Cl)cc2C(c2c(F)cccc2OC)=NC3)ccc1C(=O)O [alisertib]
Method in brief: as §1

[4] = compound: COc1cc2nc(-c3cc(F)ccc3O)nc(N[C@@H]3CNC[C@H]3C(C)(C)O)c2cc1OC
Method in brief: as §1

gefitinib = compound: COc1cc2ncnc(Nc3ccc(F)c(Cl)c3)c2cc1OCCCN1CCOCC1 [gefitinib]
Method in brief: as §1

lapatinib = compound: CS(=O)(=O)CCNCc1ccc(-c2ccc3ncnc(Nc4ccc(OCc5cccc(F)c5)c(Cl)c4)c3c2)o1 [lapatinib]
Method in brief: as §1

pictilisib = compound: CS(=O)(=O)N1CCN(Cc2cc3nc(-c4cccc5[nH]ncc45)nc(N4CCOCC4)c3s2)CC1 [pictilisib]
Method in brief: as §1

crizotinib = compound: C[C@@H](Oc1cc(-c2cnn(C3CCNCC3)c2)cnc1N)c1c(Cl)ccc(F)c1Cl [crizotinib]
Method in brief: as §1

[5] = compound: C[C@H](C1=CC=C(C=C1)C(=O)NC2=C3C=CNC3=NC=C2)N
Method in brief: as §1

duvelisib = compound: C[C@H](Nc1ncnc2nc[nH]c12)c1cc2cccc(Cl)c2c(=O)n1-c1ccccc1 [duvelisib]
Method in brief: as §1

gandotinib = compound: Cc1cc(Nc2cc(CN3CCOCC3)c3nc(C)c(Cc4ccc(Cl)cc4F)n3n2)n[nH]1 [gandotinib]
Method in brief: as §1

tozasertib = compound: Cc1cc(Nc2cc(N3CCN(C)CC3)nc(Sc3ccc(NC(=O)C4CC4)cc3)n2)n[nH]1 [tozasertib]
Method in brief: as §1

doramapimod = compound: Cc1ccc(-n2nc(C(C)(C)C)cc2NC(=O)Nc2ccc(OCCN3CCOCC3)c3ccccc23)cc1 [doramapimod]
Method in brief: as §1

bafetinib = compound: Cc1ccc(NC(=O)c2ccc(CN3CC[C@H](N(C)C)C3)c(C(F)(F)F)c2)cc1Nc1nccc(-c2cncnc2)n1 [bafetinib]
Method in brief: as §1

[6] = compound: Cc1cccc(CC(=O)N2CCc3c2ccc(-c2cn(C)c4ncnc(N)c24)c3F)n1
Method in brief: as §1

Measured: log2 fold change

RELN (UniProt P78509)
Chain of UniProt P78509 (P78509 whole entry, looked up): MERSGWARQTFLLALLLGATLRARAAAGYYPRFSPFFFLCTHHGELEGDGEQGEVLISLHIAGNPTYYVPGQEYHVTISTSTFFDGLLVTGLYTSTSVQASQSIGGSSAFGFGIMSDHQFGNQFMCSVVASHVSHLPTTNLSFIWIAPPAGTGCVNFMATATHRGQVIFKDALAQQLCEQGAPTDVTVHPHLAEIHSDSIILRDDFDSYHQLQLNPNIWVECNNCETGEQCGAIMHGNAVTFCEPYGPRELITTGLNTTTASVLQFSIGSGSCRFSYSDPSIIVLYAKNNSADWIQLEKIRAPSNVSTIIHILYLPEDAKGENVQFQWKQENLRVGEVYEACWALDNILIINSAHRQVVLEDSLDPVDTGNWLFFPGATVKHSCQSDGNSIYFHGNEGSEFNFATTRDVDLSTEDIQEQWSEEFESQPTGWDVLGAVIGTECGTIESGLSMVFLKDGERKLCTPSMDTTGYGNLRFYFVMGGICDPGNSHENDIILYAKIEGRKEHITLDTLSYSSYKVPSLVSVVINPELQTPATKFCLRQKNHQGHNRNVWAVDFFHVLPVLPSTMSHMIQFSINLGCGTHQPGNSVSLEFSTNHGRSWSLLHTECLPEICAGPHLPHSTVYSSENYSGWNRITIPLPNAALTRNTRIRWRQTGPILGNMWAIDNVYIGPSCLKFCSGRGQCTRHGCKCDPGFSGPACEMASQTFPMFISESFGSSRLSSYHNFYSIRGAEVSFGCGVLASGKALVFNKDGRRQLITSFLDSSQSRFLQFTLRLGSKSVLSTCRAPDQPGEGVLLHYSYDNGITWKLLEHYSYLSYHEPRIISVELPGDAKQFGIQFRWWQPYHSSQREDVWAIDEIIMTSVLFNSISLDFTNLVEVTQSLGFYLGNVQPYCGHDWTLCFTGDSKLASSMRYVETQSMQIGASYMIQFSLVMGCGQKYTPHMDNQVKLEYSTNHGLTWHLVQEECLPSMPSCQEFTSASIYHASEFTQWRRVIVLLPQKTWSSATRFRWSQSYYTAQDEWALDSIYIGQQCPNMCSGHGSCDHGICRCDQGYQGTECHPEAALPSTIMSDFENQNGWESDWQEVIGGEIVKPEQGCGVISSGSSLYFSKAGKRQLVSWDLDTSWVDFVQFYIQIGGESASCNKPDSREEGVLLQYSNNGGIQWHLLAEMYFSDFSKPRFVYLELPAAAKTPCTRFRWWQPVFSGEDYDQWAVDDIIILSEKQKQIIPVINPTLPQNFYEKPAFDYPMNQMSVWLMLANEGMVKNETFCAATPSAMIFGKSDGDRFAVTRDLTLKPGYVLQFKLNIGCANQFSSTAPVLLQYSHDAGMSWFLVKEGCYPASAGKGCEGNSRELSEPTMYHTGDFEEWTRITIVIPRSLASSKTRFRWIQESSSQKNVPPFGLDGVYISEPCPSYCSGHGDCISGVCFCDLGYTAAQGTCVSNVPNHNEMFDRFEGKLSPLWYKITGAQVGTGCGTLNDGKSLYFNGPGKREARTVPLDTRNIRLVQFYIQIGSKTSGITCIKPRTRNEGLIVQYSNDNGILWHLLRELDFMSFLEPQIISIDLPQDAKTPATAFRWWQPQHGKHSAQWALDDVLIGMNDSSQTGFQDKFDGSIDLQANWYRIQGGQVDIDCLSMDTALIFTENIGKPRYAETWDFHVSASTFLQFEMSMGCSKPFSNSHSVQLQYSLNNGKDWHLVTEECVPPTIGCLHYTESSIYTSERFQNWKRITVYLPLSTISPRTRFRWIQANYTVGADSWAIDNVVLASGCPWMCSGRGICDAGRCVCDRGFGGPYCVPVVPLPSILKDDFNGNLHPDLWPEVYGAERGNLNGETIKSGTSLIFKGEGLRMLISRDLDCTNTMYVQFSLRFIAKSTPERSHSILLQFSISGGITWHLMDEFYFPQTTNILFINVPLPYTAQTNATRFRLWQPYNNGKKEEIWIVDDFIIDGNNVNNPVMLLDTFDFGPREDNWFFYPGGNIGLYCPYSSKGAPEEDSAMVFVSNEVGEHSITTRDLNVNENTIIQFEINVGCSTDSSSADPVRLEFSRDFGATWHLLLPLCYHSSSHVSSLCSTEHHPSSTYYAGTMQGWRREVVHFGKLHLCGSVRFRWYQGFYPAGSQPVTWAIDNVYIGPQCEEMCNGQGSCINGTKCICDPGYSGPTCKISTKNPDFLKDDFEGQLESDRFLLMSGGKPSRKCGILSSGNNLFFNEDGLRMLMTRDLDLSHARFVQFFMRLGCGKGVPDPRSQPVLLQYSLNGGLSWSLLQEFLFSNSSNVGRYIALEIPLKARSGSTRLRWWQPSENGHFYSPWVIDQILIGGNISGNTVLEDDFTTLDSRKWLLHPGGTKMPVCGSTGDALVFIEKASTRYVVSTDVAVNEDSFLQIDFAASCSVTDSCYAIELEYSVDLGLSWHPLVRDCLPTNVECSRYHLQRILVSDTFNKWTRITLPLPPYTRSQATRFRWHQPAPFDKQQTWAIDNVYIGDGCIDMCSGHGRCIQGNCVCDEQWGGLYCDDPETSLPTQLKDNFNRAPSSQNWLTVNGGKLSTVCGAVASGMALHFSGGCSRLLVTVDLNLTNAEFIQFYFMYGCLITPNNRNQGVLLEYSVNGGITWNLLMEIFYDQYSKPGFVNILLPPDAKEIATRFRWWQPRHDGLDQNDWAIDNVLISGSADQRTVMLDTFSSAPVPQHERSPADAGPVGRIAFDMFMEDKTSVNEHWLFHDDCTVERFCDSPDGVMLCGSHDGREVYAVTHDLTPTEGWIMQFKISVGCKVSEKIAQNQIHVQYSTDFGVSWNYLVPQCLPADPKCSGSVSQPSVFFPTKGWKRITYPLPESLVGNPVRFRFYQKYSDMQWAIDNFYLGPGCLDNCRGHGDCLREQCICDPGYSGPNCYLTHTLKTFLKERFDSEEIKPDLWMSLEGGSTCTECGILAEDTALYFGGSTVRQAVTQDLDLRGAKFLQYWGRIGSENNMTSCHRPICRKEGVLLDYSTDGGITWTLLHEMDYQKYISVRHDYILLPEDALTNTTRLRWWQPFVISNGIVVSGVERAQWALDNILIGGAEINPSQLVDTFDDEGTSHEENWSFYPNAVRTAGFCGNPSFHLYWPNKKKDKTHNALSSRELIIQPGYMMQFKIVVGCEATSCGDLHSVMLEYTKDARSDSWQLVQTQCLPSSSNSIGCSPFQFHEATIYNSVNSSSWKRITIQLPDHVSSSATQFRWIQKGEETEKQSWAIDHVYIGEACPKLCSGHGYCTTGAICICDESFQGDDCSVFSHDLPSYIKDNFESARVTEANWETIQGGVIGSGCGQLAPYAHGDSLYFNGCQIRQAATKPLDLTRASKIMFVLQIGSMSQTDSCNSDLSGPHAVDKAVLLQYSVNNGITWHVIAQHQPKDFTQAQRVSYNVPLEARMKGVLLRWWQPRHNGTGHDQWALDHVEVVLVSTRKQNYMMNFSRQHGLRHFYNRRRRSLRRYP
inactive: alvocidib 0.026 | Tubastatin A -0.051 | [1] -0.025 | defactinib 0.055 | [2] -0.016 | encorafenib -0.009 | [3] -0.092 | alisertib -0.014 | [4] 0.141 | gefitinib 0.089 | lapatinib 0.047 | pictilisib 0.047 | crizotinib -0.022 | [5] -0.104 | duvelisib 0.002 | gandotinib 0.057 | tozasertib -0.002 | doramapimod -0.044 | bafetinib -0.042 | [6] 0.08

REXO4 (UniProt Q9GZR2)
active: [5] 0.349
inactive: alvocidib 0.089 | Tubastatin A -0.108 | [1] 0.026 | defactinib 0.013 | [2] 0.032 | encorafenib -0.007 | [3] 0.08 | alisertib -0.008 | [4] 0.024 | gefitinib -0.029 | lapatinib 0 | pictilisib -0.128 | crizotinib 0.017 | duvelisib -0.003 | gandotinib -0.169 | tozasertib -0.017 | doramapimod -0.056 | bafetinib -0.06 | [6] -0.139

RPS6KA1 (UniProt Q15418)
inactive: Tubastatin A -0.194 | defactinib 0.236 | [2] -0.007 | encorafenib -0.121 | [3] -0.002 | alisertib 0.012 | [4] 0.165 | gefitinib -0.007 | lapatinib -0.067 | pictilisib 0.08 | crizotinib -0.043 | [5] 0.007 | duvelisib 0.008 | gandotinib 0.05 | tozasertib 0.165 | doramapimod -0.039 | bafetinib -0.135 | [6] -0.172
active: alvocidib 0.447 | [1] 0.758

SCCPDH (UniProt Q8NBX0)
inactive: alvocidib -0.051 | Tubastatin A 0.044 | [1] 0.05 | defactinib 0.028 | [2] 0.333 | encorafenib -0.076 | [3] 0.129 | alisertib -0.011 | [4] 0.005 | gefitinib -0.063 | lapatinib 0.108 | pictilisib 0.006 | crizotinib 0.394 | [5] -0.179 | duvelisib 0.195 | tozasertib -0.052 | doramapimod -0.102 | bafetinib -0.015 | [6] 0.034
active: gandotinib 0.869

SEH1L isoform 1 (UniProt Q96EE3)
Chain of UniProt Q96EE3 (Q96EE3 whole entry, looked up): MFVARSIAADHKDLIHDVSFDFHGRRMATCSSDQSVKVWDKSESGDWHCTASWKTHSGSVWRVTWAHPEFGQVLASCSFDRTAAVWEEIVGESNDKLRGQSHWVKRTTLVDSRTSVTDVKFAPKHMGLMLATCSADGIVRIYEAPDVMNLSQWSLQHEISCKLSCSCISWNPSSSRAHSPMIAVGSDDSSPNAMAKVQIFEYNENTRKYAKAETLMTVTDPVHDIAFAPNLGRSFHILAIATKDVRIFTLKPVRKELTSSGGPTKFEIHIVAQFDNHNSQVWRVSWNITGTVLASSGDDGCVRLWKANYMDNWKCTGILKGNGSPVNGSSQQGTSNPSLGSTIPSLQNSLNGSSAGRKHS
inactive: alvocidib -0.042 | Tubastatin A 0 | [1] 0 | defactinib -0.028 | [2] -0.014 | encorafenib -0.007 | [3] -0.077 | alisertib 0.001 | [4] 0.01 | gefitinib -0.004 | lapatinib -0.03 | pictilisib -0.009 | crizotinib 0.01 | [5] -0.027 | duvelisib -0.049 | gandotinib 0.029 | tozasertib 0.011 | doramapimod 0.007 | bafetinib -0.085 | [6] 0.052

RBM22 (UniProt Q9NW64)
inactive: alvocidib 0.022 | Tubastatin A 0.019 | [1] 0.009 | defactinib 0.001 | [2] 0.179 | encorafenib 0.05 | [3] -0.11 | alisertib 0.002 | [4] 0.026 | gefitinib 0.031 | lapatinib -0.01 | pictilisib -0.011 | crizotinib 0.038 | [5] 0.034 | duvelisib 0.008 | gandotinib -0.019 | tozasertib 0.026 | doramapimod 0.072 | bafetinib 0.001 | [6] -0.016

RAB6D (UniProt Q53S08)
inactive: alvocidib -0.029 | Tubastatin A 0.078 | [1] 0.024 | defactinib 0.077 | [2] 0.087 | encorafenib 0.023 | [3] -0.034 | alisertib -0.149 | [4] 0.062 | gefitinib 0.027 | lapatinib 0.005 | pictilisib -0.008 | crizotinib -0.036 | [5] -0.058 | duvelisib 0 | gandotinib 0.189 | tozasertib 0.015 | doramapimod -0.001 | bafetinib -0.136 | [6] 0.154

RDH14 (UniProt Q9HBH5)
inactive: alvocidib -0.001 | Tubastatin A -0.033 | [1] 0.088 | defactinib -0.044 | [2] -0.123 | encorafenib -0.028 | [3] -0.199 | alisertib 0.07 | [4] -0.043 | gefitinib -0.07 | lapatinib 0.082 | pictilisib -0.028 | crizotinib 0.009 | [5] -0.191 | duvelisib 0.002 | gandotinib 0.176 | tozasertib 0.043 | doramapimod 0 | bafetinib -0.005 | [6] 0.198

RANBP2 (UniProt P49792)
inactive: alvocidib -0.001 | Tubastatin A -0.169 | [1] 0.011 | defactinib 0.004 | [2] -0.041 | encorafenib 0.038 | [3] 0.042 | alisertib -0.01 | [4] 0 | gefitinib -0.013 | lapatinib 0.002 | pictilisib -0.001 | crizotinib -0.01 | [5] -0.009 | duvelisib -0.014 | gandotinib -0.069 | tozasertib 0.001 | doramapimod -0.002 | bafetinib -0.02 | [6] 0.06

RNF40 (UniProt O75150)
inactive: alvocidib -0.003 | Tubastatin A -0.102 | [1] 0.023 | defactinib 0.022 | [2] -0.006 | encorafenib 0.015 | [3] 0.079 | alisertib -0.002 | [4] 0 | gefitinib 0.013 | lapatinib -0.019 | pictilisib -0.005 | crizotinib -0.01 | [5] -0.011 | duvelisib -0.001 | gandotinib -0.048 | tozasertib -0.002 | doramapimod 0.002 | bafetinib 0.01 | [6] 0.03

SCML2 (UniProt Q9UQR0)
inactive: alvocidib 0.006 | Tubastatin A -0.204 | [1] 0.031 | defactinib -0.03 | [2] -0.035 | encorafenib 0.01 | [3] 0.18 | alisertib 0.025 | [4] -0.016 | gefitinib -0.053 | lapatinib 0.035 | pictilisib -0.027 | crizotinib -0.022 | [5] 0.034 | duvelisib 0.006 | gandotinib -0.045 | tozasertib 0.029 | doramapimod 0 | bafetinib -0.017 | [6] -0.014

SCD (UniProt O00767)
inactive: alvocidib -0.138 | Tubastatin A -0.015 | [1] -0.014 | defactinib -0.02 | [2] -0.091 | encorafenib -0.097 | [3] 0.076 | alisertib 0.006 | [4] 0.004 | gefitinib 0.011 | lapatinib 0.059 | pictilisib 0 | crizotinib -0.08 | duvelisib 0.067 | gandotinib 0.155 | tozasertib 0.065 | doramapimod 0.077 | bafetinib -0.053 | [6] 0.273
active: [5] -0.443

RBM4 (UniProt Q9BWF3)
Chain of UniProt Q9BWF3 (Q9BWF3 whole entry, looked up): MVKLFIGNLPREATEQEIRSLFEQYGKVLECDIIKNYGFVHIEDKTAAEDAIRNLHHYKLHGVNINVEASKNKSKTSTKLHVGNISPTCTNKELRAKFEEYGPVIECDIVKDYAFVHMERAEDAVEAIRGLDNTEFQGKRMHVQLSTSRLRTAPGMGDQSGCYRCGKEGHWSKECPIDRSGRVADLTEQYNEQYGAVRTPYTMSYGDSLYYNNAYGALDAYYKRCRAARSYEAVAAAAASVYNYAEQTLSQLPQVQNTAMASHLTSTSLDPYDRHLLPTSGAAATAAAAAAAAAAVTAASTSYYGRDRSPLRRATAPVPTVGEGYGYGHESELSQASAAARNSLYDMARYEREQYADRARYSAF
inactive: alvocidib 0.16 | Tubastatin A -0.168 | [1] 0.013 | defactinib -0.011 | [2] -0.088 | encorafenib 0.089 | [3] -0.066 | alisertib 0.037 | [4] 0.006 | gefitinib -0.004 | lapatinib -0.015 | pictilisib -0.01 | crizotinib 0.018 | [5] 0.183 | duvelisib -0.003 | gandotinib -0.097 | tozasertib 0.075 | doramapimod -0.109 | bafetinib -0.02 | [6] -0.069

RBSN (UniProt Q9H1K0)
Chain of UniProt Q9H1K0 (Q9H1K0 whole entry, looked up): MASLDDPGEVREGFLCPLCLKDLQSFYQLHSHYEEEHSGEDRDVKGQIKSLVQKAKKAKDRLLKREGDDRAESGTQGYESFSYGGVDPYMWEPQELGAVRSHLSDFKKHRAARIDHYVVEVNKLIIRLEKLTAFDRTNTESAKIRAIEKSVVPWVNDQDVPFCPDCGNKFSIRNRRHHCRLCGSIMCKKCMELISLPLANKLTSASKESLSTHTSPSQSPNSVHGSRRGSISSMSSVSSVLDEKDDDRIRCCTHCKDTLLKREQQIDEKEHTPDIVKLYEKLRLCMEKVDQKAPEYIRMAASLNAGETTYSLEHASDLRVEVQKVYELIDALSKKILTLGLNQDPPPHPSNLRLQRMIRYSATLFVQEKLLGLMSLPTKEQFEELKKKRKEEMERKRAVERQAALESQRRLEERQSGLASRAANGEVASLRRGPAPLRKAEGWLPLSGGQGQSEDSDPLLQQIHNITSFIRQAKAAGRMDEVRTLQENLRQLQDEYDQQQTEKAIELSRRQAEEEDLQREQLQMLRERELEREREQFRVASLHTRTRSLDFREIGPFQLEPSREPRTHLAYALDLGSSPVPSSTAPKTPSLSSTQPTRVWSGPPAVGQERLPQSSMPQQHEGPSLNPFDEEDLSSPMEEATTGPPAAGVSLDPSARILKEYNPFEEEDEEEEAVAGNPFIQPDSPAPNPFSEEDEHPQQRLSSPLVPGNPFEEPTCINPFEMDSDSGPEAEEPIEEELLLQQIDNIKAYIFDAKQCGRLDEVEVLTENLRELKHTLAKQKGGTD
inactive: alvocidib -0.031 | Tubastatin A 0.005 | [1] -0.047 | defactinib 0.015 | [2] -0.014 | encorafenib 0.089 | [3] -0.048 | alisertib 0.019 | [4] 0.015 | gefitinib 0.059 | lapatinib -0.008 | pictilisib -0.024 | crizotinib -0.012 | [5] -0.032 | duvelisib 0.093 | gandotinib 0.019 | tozasertib 0.13 | doramapimod -0.026 | bafetinib 0.026 | [6] 0.059

RAB21 (UniProt Q9UL25)
inactive: alvocidib 0.069 | Tubastatin A 0.034 | [1] 0.048 | defactinib -0.025 | [2] 0.026 | encorafenib 0.005 | [3] -0.072 | alisertib 0.015 | [4] 0.013 | gefitinib 0.003 | lapatinib -0.028 | pictilisib -0.053 | crizotinib -0.001 | [5] 0.208 | duvelisib -0.087 | gandotinib -0.112 | tozasertib -0.013 | doramapimod -0.055 | bafetinib -0.059 | [6] -0.09

RSU1 (UniProt Q15404)
inactive: alvocidib 0.12 | Tubastatin A 0.057 | [1] -0.021 | defactinib -0.042 | [2] -0.008 | encorafenib -0.035 | [3] -0.035 | alisertib -0.005 | [4] 0.015 | gefitinib 0.023 | lapatinib 0.001 | pictilisib 0.045 | crizotinib 0.07 | duvelisib 0.007 | gandotinib -0.116 | tozasertib 0.015 | doramapimod -0.045 | bafetinib 0.039 | [6] -0.135
active: [5] 0.329

From the supplement of paper PMC10849652
